Results reported in PubChem BioAssay (EPA / NIEHS).
Inconclusive results are not listed. Active and inactive are the calls of the source. How the source made its calls, unless noted: active means hit-call score of the fitted dose curve at least 0.9, where 1 is the maximum; inactive means score below 0.9.

What was measured:
[1] = ATG_TAL_CIS: Attagene CIS-FACTORIAL HepG2 Assay for human TAL Basal Promoter (AID 2282966); conditions: HepG2 Attagene cis-factorial TAL promoter reporter; actives raise or lower the signal;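 further: background control endpoint measuring basal TAL promoter reporter mRNA not a specific factor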
Outline: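 Basal-promoter background-control endpoint from a multiplexed HepG2 reporter panel. Cells were exposed 24 h, then reporter mRNA was read by RT-PCR/CE fluorescence and fitted in both directions relative to DMSO.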

[2] = ATG_TGFb_CIS: Attagene CIS-FACTORIAL HepG2 Assay for human Transforming Growth Factor (TGF) (AID 2282967); conditions: HepG2 Attagene CIS TGFb reporter, mRNA transcription; actives raise or lower the signal
Outline: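 Liver HepG2 line, cis-factorial reporter panel, 24 h dosing. Quantitation: RT-PCR products labeled with 6-FAM, cut with HpaI, resolved by capillary electrophoresis; DMSO-referenced bidirectional analysis.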

[3] = ATG_VDRE_CIS: Attagene CIS-FACTORIAL HepG2 Assay for human Vitamin D Receptor Element (VDRE) (AID 2282968); conditions: HepG2 VDRE cis-reporter transcription, actives raise or lower the signal
Outline: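 Compounds were applied for 24 h to HepG2 cells transfected with promoter-regulated reporter units. Total RNA was reverse-transcribed, and reporter amplicons were fluorescently labelled and sized by capillary electrophoresis.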

[4] = target: Nuclear receptor subfamily 1 group I member 3 (Homo sapiens) (UniProt Q14994); test: ATG_CAR_TRANS: Attagene TRANS-FACTORIAL HepG2 Assay for human Constitutive Androstane Receptor (CAR) (AID 2282969; active means hit-call score of the fitted dose curve at least 0.9, where 1 is the maximum;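 further: activators raise reporter mRNA above DMSO so AC50 marks induction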); conditions: HepG2 Attagene TRANS-FACTORIAL CAR reporter
Chain of Nuclear receptor subfamily 1 group I member 3 (Homo sapiens) (Q14994 whole entry, looked up, the tested form may be a part): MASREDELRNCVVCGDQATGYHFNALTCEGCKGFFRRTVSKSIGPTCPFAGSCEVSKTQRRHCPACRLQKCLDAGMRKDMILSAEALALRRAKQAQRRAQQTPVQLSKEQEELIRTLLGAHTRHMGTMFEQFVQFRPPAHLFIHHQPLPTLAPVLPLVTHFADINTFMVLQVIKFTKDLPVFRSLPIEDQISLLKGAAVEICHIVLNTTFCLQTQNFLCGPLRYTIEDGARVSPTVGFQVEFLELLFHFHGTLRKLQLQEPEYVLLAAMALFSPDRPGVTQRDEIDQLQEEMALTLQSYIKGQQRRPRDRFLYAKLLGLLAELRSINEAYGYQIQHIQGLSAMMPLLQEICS
Outline: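 Transiently transfected HepG2, multiplex TRANS reporters (CAR-Gal4 chimera driving GAL4-UAS reporter). 24 h dosing. Readout: reporter transcript by RT-PCR + capillary electrophoresis, fluorescence intensity; positive direction vs DMSO.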

[5] = target: Estrogen receptor (Homo sapiens) (UniProt P03372); test: ATG_ERa_TRANS: Attagene TRANS-FACTORIAL HepG2 Assay for human Estrogen Receptor alpha (ERa) (AID 2282970; active means hit-call score of the fitted dose curve at least 0.9, where 1 is the maximum); conditions: HepG2 Attagene TRANS ERa GAL4 reporter, mRNA
Chain of Estrogen receptor (Homo sapiens) (P03372 whole entry, looked up, the tested form may be a part): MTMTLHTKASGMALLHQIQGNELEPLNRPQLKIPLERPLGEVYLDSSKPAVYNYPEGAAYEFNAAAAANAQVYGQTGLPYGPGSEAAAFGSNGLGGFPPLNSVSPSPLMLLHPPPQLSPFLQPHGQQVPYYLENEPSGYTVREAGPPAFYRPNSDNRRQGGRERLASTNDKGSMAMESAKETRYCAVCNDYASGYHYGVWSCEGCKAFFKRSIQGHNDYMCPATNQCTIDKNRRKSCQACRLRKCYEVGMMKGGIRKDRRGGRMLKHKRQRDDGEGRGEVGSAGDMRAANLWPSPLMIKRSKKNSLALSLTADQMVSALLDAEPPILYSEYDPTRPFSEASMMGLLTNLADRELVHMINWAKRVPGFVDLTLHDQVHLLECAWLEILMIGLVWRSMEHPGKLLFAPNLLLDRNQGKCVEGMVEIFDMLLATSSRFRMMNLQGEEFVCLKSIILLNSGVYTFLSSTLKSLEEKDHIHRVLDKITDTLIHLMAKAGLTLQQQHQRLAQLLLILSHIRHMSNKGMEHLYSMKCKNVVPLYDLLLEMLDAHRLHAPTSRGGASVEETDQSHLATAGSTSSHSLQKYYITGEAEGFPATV
Outline: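 Gal4-fusion ERa transactivation, measured as reporter transcript level in transiently transfected HepG2 cells. Exposure 24 h; RT-PCR plus capillary electrophoresis with fluorescence detection.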

[6] = target: X-box-binding protein 1 (Homo sapiens) (UniProt P17861); test: ATG_Xbp1_CIS: Attagene CIS-FACTORIAL HepG2 Assay for human X-box Binding Protein 1 (XBP1) (AID 2282972); conditions: HepG2 XBP1 cis-element reporter, Attagene multiplex; actives raise or lower the signal
Chain of X-box-binding protein 1 (Homo sapiens) (P17861 whole entry, looked up): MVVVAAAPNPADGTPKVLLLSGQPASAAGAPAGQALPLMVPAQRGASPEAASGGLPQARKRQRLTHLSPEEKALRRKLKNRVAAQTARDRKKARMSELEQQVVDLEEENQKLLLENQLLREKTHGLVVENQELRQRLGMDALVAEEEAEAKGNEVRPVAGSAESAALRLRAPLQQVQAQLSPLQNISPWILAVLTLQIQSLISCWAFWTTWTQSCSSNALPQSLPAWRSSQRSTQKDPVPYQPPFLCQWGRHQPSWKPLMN
Outline: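 Human hepatoma HepG2, cis-element reporter system, 24 h treatment; mRNA quantified by RT-PCR/CE fluorescence; fit relative to DMSO.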

[7] = ATG_M_19_TRANS: Attagene TRANS-FACTORIAL HepG2 Assay for M19 Transcription Factor (Internal Marker) (AID 2282974; active means hit-call score of the fitted dose curve at least 0.9, where 1 is the maximum); conditions: HepG2 Attagene TRANS-FACTORIAL M19 internal marker reporter
Outline: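 Cells: human HepG2, transiently transfected with multiplexed reporter transcription units. Exposure: 24 h. Detection: RT-PCR of reporter mRNA with capillary electrophoresis. Analysis: gain-of-signal vs DMSO.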

[8] = target: Androgen receptor (Homo sapiens) (UniProt P10275); test: ATG_AR_TRANS: Attagene TRANS-FACTORIAL HepG2 Assay for human Androgen Receptor (AR) (AID 2282973; active means hit-call score of the fitted dose curve at least 0.9, where 1 is the maximum); conditions: HepG2 Attagene TRANS-FACTORIAL AR reporter transcription
Chain of Androgen receptor (Homo sapiens) (P10275 whole entry, looked up, the tested form may be a part): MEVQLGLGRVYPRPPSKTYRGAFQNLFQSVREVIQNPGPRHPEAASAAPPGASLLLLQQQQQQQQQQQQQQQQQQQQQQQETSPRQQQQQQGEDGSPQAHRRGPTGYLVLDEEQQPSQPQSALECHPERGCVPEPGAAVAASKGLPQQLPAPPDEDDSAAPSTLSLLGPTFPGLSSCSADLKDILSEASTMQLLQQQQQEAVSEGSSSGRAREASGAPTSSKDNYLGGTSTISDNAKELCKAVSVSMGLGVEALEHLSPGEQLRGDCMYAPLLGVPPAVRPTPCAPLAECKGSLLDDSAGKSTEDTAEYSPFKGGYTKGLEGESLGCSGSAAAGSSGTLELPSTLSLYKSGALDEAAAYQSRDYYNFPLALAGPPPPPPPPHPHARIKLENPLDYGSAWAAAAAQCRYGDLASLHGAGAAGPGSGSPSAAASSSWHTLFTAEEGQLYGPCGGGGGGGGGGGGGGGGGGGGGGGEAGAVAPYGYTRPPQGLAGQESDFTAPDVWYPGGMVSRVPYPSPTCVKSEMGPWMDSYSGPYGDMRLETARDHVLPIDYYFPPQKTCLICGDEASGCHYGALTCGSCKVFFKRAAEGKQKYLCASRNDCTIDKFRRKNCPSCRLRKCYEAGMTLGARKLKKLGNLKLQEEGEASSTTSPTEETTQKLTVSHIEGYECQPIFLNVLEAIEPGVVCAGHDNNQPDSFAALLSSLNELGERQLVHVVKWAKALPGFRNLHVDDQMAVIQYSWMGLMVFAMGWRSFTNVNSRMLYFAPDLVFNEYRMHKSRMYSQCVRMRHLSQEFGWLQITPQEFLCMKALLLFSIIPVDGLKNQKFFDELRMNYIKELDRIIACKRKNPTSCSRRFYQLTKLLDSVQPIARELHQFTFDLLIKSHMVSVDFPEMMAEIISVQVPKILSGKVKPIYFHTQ
Outline: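 HepG2 cells transiently transfected with AR-Gal4 chimera and GAL4-UAS reporter units; chemical exposure 24 h. Reporter mRNA quantified by RT-PCR with fluorescent labelling and capillary electrophoresis; gain-of-signal fitted against DMSO.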

[9] = target: Steroid hormone receptor ERR1 (Homo sapiens) (UniProt P11474); test: ATG_ERRa_TRANS: Attagene TRANS-FACTORIAL HepG2 Assay for human Estrogen-Related Receptor alpha (ERRa) (AID 2282971; active means hit-call score of the fitted dose curve at least 0.9, where 1 is the maximum); conditions: HepG2 Attagene TRANS reporter, ERRa transactivation
Chain of Steroid hormone receptor ERR1 (Homo sapiens) (P11474 whole entry, looked up, the tested form may be a part): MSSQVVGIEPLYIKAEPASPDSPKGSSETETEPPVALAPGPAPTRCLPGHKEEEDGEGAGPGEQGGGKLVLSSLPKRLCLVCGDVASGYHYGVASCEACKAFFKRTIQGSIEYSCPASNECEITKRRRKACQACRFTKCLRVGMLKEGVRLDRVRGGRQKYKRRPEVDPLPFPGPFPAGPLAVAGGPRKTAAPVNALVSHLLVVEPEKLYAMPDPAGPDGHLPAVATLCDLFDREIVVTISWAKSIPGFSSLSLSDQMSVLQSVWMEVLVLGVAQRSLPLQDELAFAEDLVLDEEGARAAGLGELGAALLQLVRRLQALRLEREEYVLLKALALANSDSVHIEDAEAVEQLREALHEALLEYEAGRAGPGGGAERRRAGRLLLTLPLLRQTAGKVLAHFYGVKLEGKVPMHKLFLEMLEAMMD
Outline: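 HepG2 cells transiently transfected with GAL4-UAS reporter units and chimeric NR-Gal4 constructs; after 24 hour compound incubation, reporter mRNA quantified by RT-PCR, fluorescent labelling and capillary electrophoresis, gain of signal versus DMSO.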

[10] = ATG_GAL4_TRANS: Attagene TRANS-FACTORIAL HepG2 Assay for GAL4 (Internal Marker) (AID 2282976; active means hit-call score of the fitted dose curve at least 0.9, where 1 is the maximum); conditions: HepG2 Attagene TRANS GAL4 internal marker reporter
Outline: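 Background-control readout: GAL4-UAS reporter transcript in transiently transfected HepG2 cells after 24 h compound exposure. Measured by RT-PCR, 6-FAM primer extension, HpaI digest and capillary electrophoresis; gain-of-signal fit versus DMSO.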

Measured: AC50

O=NN1CCCC1
not listed: [8] | [9] | [10]
inactive: all other assays above

N#C/C=C/c1ccccc1
inactive: [1] | [2] | [3] | [4] | [6] | [8]

CCCCOCC1CO1 (stereo unspecified)
not listed: [5] | [8] | [10]
inactive: all other assays above

FC(F)(F)C(F)(C(F)(F)F)C(F)(F)C(F)(F)CC1CO1 (stereo unspecified)
inactive: [1] | [2] | [3] | [5] | [6] | [8]

CCOP(=S)(OCC)SCSCC
inactive: [1] | [2] | [6]
active: [3] 35.4 µM | [5] 27.4 µM

O=[N+]([O-])c1cc(Cl)ccc1Cl
inactive: [1] | [2] | [3] | [5] | [6]

O=c1[nH]c2ccccc2c(=O)o1
not listed: [7] | [8] | [9]
inactive: all other assays above

CCOP(=S)(Oc1ccc([N+](=O)[O-])cc1)c1ccccc1 (stereo unspecified)
inactive: [1] | [2] | [9] | [6]
active: [3] 6.46 µM | [5] 3.9 µM

CSC(C)(C)C=NO
inactive: [1] | [2] | [3] | [4] | [6]

OCC(F)(F)OC(F)(F)C(F)(F)OC(F)(F)C(F)(F)OC(F)(F)CO
active: [3] 18.6 µM | [5] 0.281 µM
not listed: [4] | [10]
inactive: all other assays above

ClC(Cl)c1ccccc1
not listed: [5] | [8]
inactive: all other assays above

C=CC(=O)OCC(CC)(COC(=O)C=C)COC(=O)C=C
active: [2] 49.4 µM | [3] 3.37 µM
inactive: [1] | [5] | [9] | [6] | [8]

N#Cc1ccc(O)cc1
not listed: [8] | [9]
inactive: all other assays above

NC(=O)C(F)(F)C(F)(F)F
not listed: [4] | [10]
inactive: all other assays above

CC(C)CBr
inactive: [1] | [2] | [3] | [5] | [6] | [8]

O=[N+]([O-])c1ccc(Cl)c(Cl)c1
not listed: [4] | [8] | [10]
inactive: all other assays above

CC(O)C#N (stereo unspecified)
inactive: [1] | [2] | [3] | [5] | [6] | [8]

CCC(C)(C)c1ccc(O)cc1
active: [5] 2.25 µM
inactive: [1] | [2] | [3] | [9] | [6]

Cc1ccc(N)cc1N
inactive: [1] | [2] | [3] | [5] | [6]

O=C(O)C=CC(F)(C(F)(F)F)C(F)(F)F
not listed: [4] | [7] | [10]
inactive: all other assays above

Cc1c([N+](=O)[O-])cc2c(c1[N+](=O)[O-])C(C)(C)CC2(C)C
not listed: [4] | [7] | [8]
inactive: all other assays above

CC(Cl)(Cl)C(=O)O
inactive: [1] | [2] | [3] | [5] | [6]

CCOC(=O)c1ccccc1C(=O)OCC
inactive: [1] | [2] | [3] | [5] | [9] | [6]

CCCCC(CC)COC(=O)c1c(Br)c(Br)c(Br)c(Br)c1C(=O)OCC(CC)CCCC (stereo unspecified)
inactive: [1] | [2] | [3] | [5] | [6]

CCCCN(CCCC)SN(C)C(=O)Oc1cccc2c1OC(C)(C)C2
active: [5] 75.5 µM
not listed: [8] | [9] | [10]
inactive: all other assays above

CCOC(=O)c1ccccc1N
inactive: [1] | [2] | [3] | [5] | [6]

CC(C)(C)N(NC(=O)c1ccc(Cl)cc1)C(=O)c1ccccc1
inactive: [1] | [2] | [3] | [5] | [6]

Cc1ccc(O)cc1C
inactive: [1] | [2] | [6] | [7]
active: [5] 72.4 µM

NNC(N)=S
inactive: [1] | [2] | [3] | [6] | [7]

Nc1ccc([N+](=O)[O-])cc1Cl
not listed: [4] | [9] | [10]
inactive: all other assays above

CCCCN(CCCC)N=O
inactive: [1] | [2] | [5] | [6] | [10]

Oc1ccccc1Br
inactive: [1] | [2] | [3] | [6]

CCN(CC)c1ccccc1
not listed: [4] | [9] | [10]
inactive: all other assays above

O=P(OCC(Br)CBr)(OCC(Br)CBr)OCC(Br)CBr (stereo unspecified)
inactive: [1] | [2] | [5] | [8]
active: [6] 8.88 µM

CN(C)C(=O)Cl
inactive: [1] | [2] | [3] | [9] | [6]

CC(C)(C)c1ccc(O)cc1
active: [6] 171 µM
inactive: [1] | [2]

COP(=O)(CCC(=O)NCO)OC
inactive: [1] | [2] | [3] | [9] | [6] | [8]

N#Cc1c(-c2ccc(Cl)cc2)[nH]c(C(F)(F)F)c1Br
active: [3] 0.605 µM
not listed: [4] | [9]
inactive: all other assays above

COP(=O)(O)OC
not listed: [3] | [9] | [10]
inactive: all other assays above

O=C(O)CF
inactive: [1] | [2] | [3] | [6] | [7] | [10]

Cc1cccc(N)c1
inactive: [1] | [2] | [3] | [6]

CC(=O)CCc1ccc2c(c1)OCO2
inactive: [1] | [2] | [4] | [5] | [6]

COC(N)=O
inactive: [1] | [2] | [3] | [6] | [7] | [10]

c1ccc2c(c1)Nc1ccccc1S2
active: [5] 11.7 µM
not listed: [3] | [8] | [10]
inactive: all other assays above

CC(Cl)CN(C)C (stereo unspecified)
inactive: [1] | [2] | [3] | [5] | [6] | [7]

c1cc2c3c(cccc3c1)CC2
inactive: [1] | [2] | [4] | [5] | [6] | [7]

CC(C)(C)OOC(C)(C)C
inactive: [1] | [2] | [6] | [7]

CCC1(c2ccccc2)C(=O)N=C(O)NC1=O (stereo unspecified)
inactive: [1] | [2] | [3] | [6] | [10]

CCCCc1ccc(O)cc1
inactive: [1] | [2] | [4] | [6] | [7]
active: [5] 4.66 µM

OCC(F)(F)OC(F)(F)C(F)(F)OC(F)(F)CO
inactive: [1] | [2] | [3] | [6] | [8]
active: [5] 9.78 µM

C=C(C)C(=O)OCC1CO1 (stereo unspecified)
inactive: [1] | [2] | [3] | [6]

Cc1ccc2c(c1N)C(=O)c1ccccc1C2=O
active: [5] 4.04 µM
not listed: [3] | [8] | [10]
inactive: all other assays above

CC1=C(C(=O)Nc2ccccc2)S(=O)(=O)CCO1
inactive: [1] | [2] | [6]
active: [3] 9.33 µM

CCOS(=O)(=O)OCC
inactive: [1] | [2] | [3] | [6]

Cc1ccc([N+](=O)[O-])cc1C
inactive: [1] | [2] | [3] | [5] | [6] | [7]

O=S1(=O)OCC2C(CO1)C1(Cl)C(Cl)=C(Cl)C2(Cl)C1(Cl)Cl (stereo unspecified)
inactive: [1] | [2] | [4] | [5]
active: [6] 167 µM

Oc1ccc(I)cc1
inactive: [1] | [2] | [3] | [6] | [7]
active: [5] 19.7 µM

OCC1CO1 (stereo unspecified)
inactive: [1] | [2] | [3] | [5] | [6] | [7]

Cc1ccc(C(=O)Cl)cc1
inactive: [1] | [2] | [3] | [9] | [6] | [7]

O=C(O)C(Cl)Cl
inactive: [1] | [2] | [6]

Nc1ccc(Cl)cc1
inactive: [1] | [2] | [5] | [6] | [7] | [10]

C=CC(=O)OCC(F)(F)C(F)F
active: [3] 90.3 µM
inactive: [1] | [2] | [9] | [6] | [8]

O=[N+]([O-])c1ccccc1
inactive: [1] | [2] | [6]
active: [5] 19.8 µM

O=C(O)C1C(C(=O)O)C2(Cl)C(Cl)=C(Cl)C1(Cl)C2(Cl)Cl (stereo unspecified)
inactive: [1] | [2] | [5] | [6]

Cn1[nH]nnc1=S
inactive: [1] | [2] | [3] | [6] | [7] | [10]

CCCCc1ccccc1
inactive: [1] | [2] | [3] | [5] | [6] | [7]
